Calls of active or inactive are those of the source. The calls were made as follows: active = hit-call score of the fitted dose curve at least 0.9, where 1 is the maximum; inactive = score below 0.9.
Test: ATG_M_61_CIS: Attagene CIS-FACTORIAL HepG2 Assay for M61 Transcription Factor (Internal Marker) (AID 2282937)
Settings: HepG2 Attagene CIS-FACTORIAL M61 internal marker reporter; actives raise or lower the signal
Description: ATG_CIS is a cell-based, multiplexed-readout assay that uses HepG2, a human liver cell line, with measurements taken at 24 hours after chemical dosing in a 24-well plate.ATG_M_61_CIS is one of 52 assay component(s) measured or calculated from the ATG_CIS assay. It is designed to make measurements of mRNA induction, a form of inducible reporter, as detected with fluorescence intensity signals by Reverse transcription polymerase chain reaction (RT-PCR) and Capillary electrophoresis technology.Data from the assay component ATG_M_61_CIS was analyzed into 1 assay endpoint. This assay endpoint, ATG_M_61_CIS, was analyzed with bidirectional fitting relative to DMSO as the negative control and baseline of activity. Using a type of inducible reporter, measures of mRNA for gain or loss-of-signal activity can be used to understand the background control at the transcription factor-level as they relate to the gene . Furthermore, this assay endpoint can be referred to as a secondary readout, because this assay has produced multiple assay endpoints where this one serves a background control function. To generalize the intended target to other relatable targets, this assay endpoint is annotated to the background measurement intended target family, where the subfamily is internal marker.
Human liver HepG2 cells are transiently transfected with multiple reporter transcription units (MRTUs) in 6-well plates using FuGene 6 reagent (Roche; 3 ml FuGene/1 mg DNA). The MRTU constructs are regulated by a cis-regulating element (promoter). […] A major difference between the CIS and TRANS system is that in CIS activities of endogenous TFs are measured, whereas the TRANS assay evaluates changes in activities of exogenous, chimeric NR-Gal4 proteins. […] At the end of 24 hour incubation, total RNA was isolated using TriZol reagent (Invitrogen). The isolated RNA is then reverse-transcribed using oligo(dT) primer and Mo-MLV reverse transcriptase (Invitrogen) with DNAse I (Ambion) treatment for 30 min. The one-tenth of the produced cDNA was amplified by PCR using Taq DNA polymerase (Invitrogen) and two reporter sequence-specific primers. The PCR products were fluorescently labeled by primer extension with 6-arboxyfluorescein (6-FAM) 5'-labeled reporter sequence-specific primer (2 min at 95 C, 20 s at 68 C and 10 min at 72 C) and these products were digested with 5U of HpaI (New England Biolabs) for 2h at 37 C. The fragments were purified using Qiaquick PCR columns (Qiagen), analyzed on an ABI 3130xL genetic analyzer (Applied Biosystems) with peak positions identified by using a set of X-rhodamine (ROX)-labeled MapMarker1000 molecular weight standards (BioVentures). The raw capillary electrophoresis data was processed using Attagraph software (Attagene).

| Structure (SMILES) | outcome |
| --- | --- |
| C#CCC1=C(C)C(OC(=O)C2C(C=C(C)C)C2(C)C)CC1=O (stereo not given) | inactive |
| Nc1nc(N)nc(NC2CC2)n1 | inactive |
| Cc1cc(C2CC2)nc(Nc2ccccc2)n1 | inactive |
| S=C1NCCN1 | inactive |
| CN(C)[C@@H]1C(=O)C(C(N)=O)=C(O)[C@@]2(O)C(=O)C3=C(O)c4c(O)cccc4[C@@](C)(O)[C@H]3[C@H](O)[C@@H]12 | inactive |
| O=[N+]([O-])c1cc(C(F)(F)F)c(Cl)c([N+](=O)[O-])c1Nc1ncc(C(F)(F)F)cc1Cl | inactive |
| CCc1cccc(C)c1N(C(=O)CCl)C(C)COC (stereo not given) | inactive |
| CCc1cccc(CC)c1N(COC)C(=O)CCl | inactive |
| O=c1ccc(=O)[nH][nH]1 | inactive |
| CCOP(=O)(NC(C)C)Oc1ccc(SC)c(C)c1 (stereo not given) | inactive |
| CN1COCN(Cc2cnc(Cl)s2)C1=N[N+](=O)[O-] | inactive |
| CCCSP(=O)(OCC)SCCC | inactive |
| COP(=O)(NC(C)=O)SC (stereo not given) | inactive |
| CSc1nc(NC(C)C)nc(NC(C)C)n1 | inactive |
| CCOP(=S)(Oc1cnc(C(C)(C)C)nc1)OC(C)C (stereo not given) | inactive |
| CC(C1CC1)C(O)(Cn1cncn1)c1ccc(Cl)cc1 (stereo not given) | inactive |
| CCC(CC)Nc1c([N+](=O)[O-])cc(C)c(C)c1[N+](=O)[O-] | inactive |
| C[N+]1(C)CCCCC1 | inactive |
| CCOP(=S)(OCC)OC(Cl)C(Cl)(Cl)Cl (stereo not given) | inactive |
| CCOP(=S)(OCC)Oc1ccc([N+](=O)[O-])cc1 | inactive |

| Structure (SMILES) | outcome |
| --- | --- |
| C#CC(C)(C)NC(=O)c1cc(Cl)cc(Cl)c1 | inactive |
| CCOC(=O)COc1cc(-c2nn(C)c(OC(F)F)c2Cl)c(F)cc1Cl | inactive |
| COc1ccc(C(=CC(=O)N2CCOCC2)c2ccc(Cl)cc2)cc1OC | inactive |
| CN(C)NC(=O)CCC(=O)O | inactive |
| CNc1cnn(-c2cccc(C(F)(F)F)c2)c(=O)c1Cl | inactive |
| COc1cccc(C(=O)NN(C(=O)c2cc(C)cc(C)c2)C(C)(C)C)c1C | inactive |
| CCOP(=S)(OCC)Oc1cc(C)nc(C(C)C)n1 | inactive |
| CCOP(=O)(SC(C)CC)N1CCSC1=O (stereo not given) | inactive |
| CCC(=NOC/C=C/Cl)C1=C(O)CC(C2CCOCC2)CC1=O (stereo not given) | inactive |
| CNC(=O)ON=C(SC)C(=O)N(C)C | inactive |
| CCOP(=S)(OCC)SCCSCC | inactive |
| C[Si](Cn1cncn1)(c1ccc(F)cc1)c1ccc(F)cc1 | inactive |
| CC(COc1ccc(Oc2ccccc2)cc1)Oc1ccccn1 (stereo not given) | inactive |
| CNC(=O)Oc1cccc2c1OC(C)(C)O2 | inactive |
| CN(C)C(=O)Nc1cccc(C(F)(F)F)c1 | inactive |
| CSC1=N[C@@](C)(c2ccccc2)C(=O)N1Nc1ccccc1 | inactive |
| CON=C(C(=O)OC)c1ccccc1CON=C(C)c1cccc(C(F)(F)F)c1 | inactive |
| CSc1nnc(C(C)(C)C)c(=O)n1N | inactive |
| CCc1cnc(C2=NC(C)(C(C)C)C(=O)N2)c(C(=O)O)c1 (stereo not given) | inactive |
| CC1=NNC(=O)N(/N=C/c2cccnc2)C1 | inactive |

Source: PubChem BioAssay (EPA / NIEHS)
